PubChem BioAssay AID2326 (National Center for Advancing Translational Sciences (NCATS), 2010)
Hit rate of the full screen: of about 270,000 compounds, about 1,100 (0.41%) were called active. About 3% were inconclusive and are not listed. What follows is part of a selection rich in actives, with near analogues and random picks from the rest. Values without a mark were called inactive. Calls come from the whole dose curve.

Assay: qHTS Assay for Inhibitors of Influenza NS1 Protein Function; note: actives are rising curves; nearly all actives have a fitted effect of over 50% in size
Details: series mostly up to 46.1 µM; activity, positive = more growth: at the top concentration
Text: NIH Chemical Genomics Center [NCGC]
NIH Molecular Libraries Probe Centers Network [MLPCN]
Assay Submitter (PI): Daniel Engel
Influenza is a world-wide public health problem and emerging forms of the virus have the potential to cause a pandemic of equal or greater magnitude to the outbreaks recorded in 1918, 1957 or 1968. Vaccine development is proceeding and there also exist two classes of anti-influenza compounds. However these therapeutic modalities are neither fully effective nor widely enough available to fulfill global needs. In addition their potential usefulness against newly emergent strains is not known. Efforts are needed to develop novel agents against influenza virus, including broad-spectrum agents. Identification of small molecules that inhibit NS1 function either directly or by interfering with specific cellular pathways may be a key to increasing our defense against the virus.
We have miniaturized and optimized a cell based assay in which NS1 from influenza A is expressed in the budding yeast S. cerevisiae. NS1 is a multi-functional protein that counters the host innate immune response and facilitates viral versus cellular gene expression. Expression of NS1 causes a pronounced slow growth phenotype in yeast due to its intrinsic molecular activities. Small molecules that suppress the slow growth phenotype can be identified by a straightforward growth recovery assay using optical density (OD) as the measurement. The same yeast strain not expressing NS1 was used as positive control in the yeast growth recovery assay.
The yeast S. cerevisiae control and NS1 expressing cells were kindly supplied by laboratory of Dr. Daniel Engel, University of Virginia. Yeast starter cultures were stored in single use aliquots at -80C.
1. Yeast culture medium per liter: 1.2 g Yeast Nitrogen Base (w/out amino acids and Ammonium Sulphate), 5.0g Ammonium Sulphate, 0.77g -URA DO (drop-out) Supplement, adjust pH to 6.0. Adjust to 2% glucose prior to inoculating with yeast.
2. Yeast assay medium: 1.2 g Yeast Nitrogen Base (w/out amino acids and Ammonium Sulphate), 5.0g Ammonium Sulphate, 0.77g -URA DO (drop-out) Supplement, adjust pH to 6.0. Adjust to 2% D-galactose prior to inoculating with yeast.
1. Inoculate 100 mls of yeast culture medium with 1 ml of frozen yeast aliquote. Incubate overnight at 30C, 250RPM.
2. Harvest overnight culture at 4000 RPM and wash pellet with 15 mls H2O 3x.
3. Re-suspend washed pellet in 10 mls of yeast assay medium.
4. Prepare a 1:100 dilution of re-suspended culture in yeast assay medium.
5. Dispense 3.5 ul per well of reagents in step 4 in columns 2-48 in a black clear bottom 1536 well plate.
6. Dispense 3.5 ul per well of yeast assay medium in column 1 only.
7. Transfer 23 nl of compound per well.
8. Dispense 3.5 ul per well of yeast assay medium in columns 1-48.
9. Read plate using Viewlux protocol for optical density 600 (OD600) using excitation filter 600nm.
Potency is the fitted concentration of half-maximal effect.

Compared with `Cc1nc2c(c(=O)n1Cc1ccco1)c1nc3ccccc3nc1n2Cc1ccccc1`, `COCCCn1c2nc3ccccc3nc2c2c(=O)n(Cc3ccc(Cl)cc3)c(C)nc21` is lower in “activity, positive = more growth” value: 3.74% for the first, -0.53% for the second.

First: CC1(C(=O)NNC(=S)NCC2CCCO2)CC1(Cl)Cl (stereo unspecified)
Second: O=C(Nc1ccc(C2CC2(Cl)Cl)cc1)c1cccc([N+](=O)[O-])c1 (stereo unspecified)
The “activity, positive = more growth” value of the first is higher: -1.43% for the first, -29.5% for the second.

Compared with `O=C(N[C@@H](Cc1ccccc1)C(=O)OCc1ccccc1)c1nc[nH]c1C(=O)N[C@@H](Cc1ccccc1)C(=O)OCc1ccccc1`, `Cc1ccc(S(=O)(=O)Nc2ccccc2CNc2c(C)n(C)n(-c3ccccc3)c2=O)cc1` is lower in “activity, positive = more growth” value: 6.79% for the first, -70% for the second.

Compared with `CCc1ccc(OCC2c3cc(OC)c(OC)cc3CCN2C(C)=O)cc1` (stereo unspecified), `COc1ccc(C2CC(c3cccs3)=NN2C(=O)CCC(=O)O)cc1OC` (stereo unspecified) is higher in “activity, positive = more growth” value: 5.89% for the first, 19.5% for the second.

First: COc1ccccc1NC(=O)CN1CCN(S(=O)(=O)c2ccc(Br)cc2)CC1
Second: COc1ccc(NC(=O)CN2CCN(S(=O)(=O)c3ccc(F)cc3)CC2)cc1Cl
The “activity, positive = more growth” value of the first is lower: -5.14% for the first, -4.2% for the second.

Going from `CC(CN1CCOCC1)OC(=O)c1ccc(C(C)(C)C)cc1` (stereo unspecified) to `COc1cnc(-c2ccccn2)nc1Oc1ccc(C(C)(C)C)cc1`, the “activity, positive = more growth” value rises from -23.1% to -1.08%.

Going from `O=C(CC(n1cncn1)C(Cl)(Cl)Cl)c1ccc([N+](=O)[O-])cc1` (stereo unspecified) to `O=[N+]([O-])c1ccc(NC(=S)N2CCN(c3ccccn3)CC2)cc1`, the “activity, positive = more growth” value rises from -84.2% to -11.2%.

First: Cc1cc(C)c(S(=O)(=O)Nc2c(C)n(C)n(-c3ccccc3)c2=O)cc1[N+](=O)[O-]
Second: Cc1cc(C(=O)N/N=C/c2ccccc2[N+](=O)[O-])c(C)o1
The “activity, positive = more growth” value of the first is lower: -4.82% for the first, -0.261% for the second.

First: FC(F)(F)C1CCCN(c2nsc3ccccc23)C1 (stereo unspecified)
Second: COc1cccc(OCc2cc(C(=O)N3CCN(C(=O)c4ccco4)CC3)no2)c1
The “activity, positive = more growth” value of the first is lower: -121% for the first, -6.93% for the second.

First: Cc1ccsc1/C=N/NC(=O)Cc1cc(=O)[nH][nH]1
Second: COc1ccc(C2CC(c3cccs3)=NN2C(=O)COC(=O)c2cc3ccccc3cc2O)cc1OC (stereo unspecified)
The “activity, positive = more growth” value of the first is lower: 14.1% for the first, 24.1% for the second.

In the case of `O=C(CSc1nnnn1C1CCCC1)N1CCCCC1`, the “activity, positive = more growth” value is reported as 4.51%.

In the case of `Cc1ccc(Cn2c(C)nc3c(c2=O)c2nc4ccccc4nc2n3Cc2ccco2)cc1`, the Potency is reported as 4.47 µM (active).
In the case of `COc1cc2c(cc1NC(=O)CN1CCN(S(=O)(=O)c3ccc(F)cc3)CC1)oc1ccccc12`, the Potency is reported as 5.62 µM (active).
In the case of `COc1ccc(S(=O)(=O)Nc2c(C)n(C)n(-c3ccccc3)c2=O)cc1`, the Potency is reported as 3.98 µM (active).
For `O=C(Cc1cc(=O)[nH][nH]1)N/N=C/c1ccccc1[N+](=O)[O-]`, the Potency was 8.91 µM (active).
In the case of `O=C1c2cccc(OCC(=O)N3N=C(c4cccs4)CC3c3ccc(F)cc3)c2CCN1Cc1ccccc1` (stereo unspecified), the Potency is reported as 5.01 µM (active).
